According to PubChem BioAssay:
The source made the active and inactive calls. Unless noted, how the calls were made is not given here.

How the values were obtained:
[1] = system: Wnt5a (protein binding on small-molecule microarray); assay: Wnt5a binders on small-molecule microarray, primary screen, biophysical, 635/667 nm fluorescence (AID 1142); details: 635 nm fluorescence, higher = more signal;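 further: fluorescence read at 667 nm with signal to noise per printed feature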
[2] = cell viability in Huh7 cells, primary screen, cytotoxicity control for HCV replication inhibitor project, CellTiter-Glo luminescence, basal, 48 h (AID 1143); details: Huh7 HCV replicon, higher = more signal, called active from +8 up or from −8 down;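 further: Huh7 hepatoma cells carrying a hepatitis C replication reporter with no stimulus; test concentration not given here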
[3] = P. aeruginosa biofilm formation inhibitors, primary screen, PAO1 strain, BacTiter-Glo luminescence, LB-PBS (AID 1144); details: 12 h, higher = more signal
[4] = CREB reporter modulators without forskolin, primary screen, cell-based, PC12, CRE-LacZ reporter, unstimulated (AID 1145); details: no forskolin, luminescence, 4.5 h, higher = more signal, called active from +8 up or from −8 down
[5] = CREB reporter modulators under forskolin, primary screen, cell-based, PC12, CRE-LacZ reporter, forskolin-stimulated (AID 1146); details: luminescence, 4.5 h, higher = more signal, called active from +8 up or from −8 down;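 further: PC12 cells with 6xCRE LacZ reporter stimulated by forskolin 10 µM; beta-galactosidase reporter signal reflecting CREB driven transcription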
[6] = target: Streptavidin (Streptomyces avidinii) (UniProt P22629); assay: streptavidin binders on small-molecule microarray, primary screen, artefact control for SMM compound annotation, biophysical, 635/667 nm fluorescence (AID 1147); details: streptavidin binding, higher = more signal;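 further: signal reflects streptavidin binding to arrayed compounds as a control protein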
Chain of Streptavidin (Streptomyces avidinii) (P22629 whole entry, looked up): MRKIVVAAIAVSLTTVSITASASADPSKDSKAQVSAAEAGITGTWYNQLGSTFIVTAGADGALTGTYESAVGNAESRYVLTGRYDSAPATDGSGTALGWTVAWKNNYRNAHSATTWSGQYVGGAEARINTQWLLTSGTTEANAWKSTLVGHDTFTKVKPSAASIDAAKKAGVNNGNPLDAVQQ

[7] = small-molecule binders of probe aInhba, primary screen, biochemical, small-molecule microarray, 635/667 nm fluorescence (AID 1148); details: higher = more signal;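 further: score merges 667nm spot fluorescence with signal-to-noise for antibody binding to printed compounds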
Torsin-1A (Homo sapiens) [8] = target: Torsin-1A (Homo sapiens) (UniProt O14656); assay: torsin A binders from cell lysate, primary screen, small-molecule microarray, wild-type, 635/667 nm (AID 1149); details: COS7 hTOR1A-WT lysate, 635 nm fluorescence, higher = more signal
Chain of Torsin-1A (Homo sapiens) (O14656 whole entry, looked up): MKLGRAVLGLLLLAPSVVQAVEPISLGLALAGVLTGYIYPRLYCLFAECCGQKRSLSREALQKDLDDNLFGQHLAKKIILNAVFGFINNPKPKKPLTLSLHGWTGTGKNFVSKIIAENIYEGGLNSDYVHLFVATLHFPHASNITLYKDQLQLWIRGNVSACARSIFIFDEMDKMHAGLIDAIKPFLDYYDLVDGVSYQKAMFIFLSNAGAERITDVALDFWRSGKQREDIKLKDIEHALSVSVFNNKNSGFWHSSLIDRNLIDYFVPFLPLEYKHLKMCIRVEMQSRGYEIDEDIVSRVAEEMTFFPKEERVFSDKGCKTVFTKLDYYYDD

Torsin-1A (Homo sapiens) [9] = target: Torsin-1A (Homo sapiens) (UniProt O14656); assay: small-molecule binders of mutant TOR1A in lysate, primary screen, cell lysate, small-molecule microarray, COS7 lysate, 635/667 nm fluorescence (AID 1150); details: COS7 hTOR1A mutant lysate, 635 nm fluorescence, higher = more signal;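 further: score pools 667 nm emission and signal to noise measuring lysate protein binding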
[10] = system: Sonic hedgehog protein (Shh); assay: small-molecule binders of Shh protein, primary screen, biochemical, small-molecule microarray, 635/667 nm fluorescence (AID 1151); details: small-molecule microarray binding, 635 nm fluorescence; higher = more signal;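 further: Shh protein binding to compounds spotted on small-molecule microarray slides; score combines spot fluorescence intensity with signal-to-noise across triplicate slides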

SMILES | composite z-score [1] | z-score [2] | z-score [3] | z-score [4] | z-score [5] | composite z-score [6] | composite z-score [7] | composite z-score (Torsin-1A (Homo sapiens) [8]) | composite z-score (Torsin-1A (Homo sapiens) [9]) | composite z-score [10]
CCOC(=O)C1=CC[C@@H](c2ccccc2Cl)N(S(=O)(=O)c2ccc(C)cc2)C1 | 0.149 | -5.35 (inactive) | -0.602 (inactive) | 0.173 (inactive) | -0.0077 (inactive) | 0.884 | 0.0569 | 0.623 | 0.738 | -0.53
CC(C)c1ccc(NN2C(C(O)c3cccc(O)c3)C=CC3C(=O)N(c4ccccc4)C(=O)C32)cc1 (stereo not given) | 0.125 | -0.392 (inactive) | -0.406 (inactive) | 1.39 (inactive) | 1.67 (inactive) | 1.52 | 0.0236 | 0.77 | 1.3 | 0.671
CCOC(=O)C[C@H]1[C@H](OC(=O)c2ccccc2-c2ccccc2)[C@@H](NC(=O)Cc2ccc(OC)cc2)c2cc(OCCCO)ccc2N1C(=O)c1ccccc1 | 0.222 | -0.0369 (inactive) | 0.817 (inactive) | 4.57 (inactive) | 2.83 (inactive) | -0.105 | -0.287 | -0.259 | 0.405 | -0.127
O=C1O[C@@H](c2ccccc2)[C@@H](c2ccccc2)N2[C@@H](c3ccccc3OCCO)[C@]3(C(=O)Nc4ccc(C#CC5(O)CCCCCC5)cc43)[C@@H](C(=O)Nc3nc4ccccc4s3)[C@H]12 | 0.555 | -5 (inactive) | 0.207 (inactive) | 0.224 (inactive) | 0.474 (inactive) | 1.22 | -0.0195 | 0.711 | 0.659 | 0.902
N[C@@H](Cc1ccccc1)Cn1cc(-c2ccccc2)nn1 | -0.15 | -2.58 (inactive) | -0.244 (inactive) | 0.0035 (inactive) | 0.292 (inactive) | 0.861 | -0.0963 | -0.0409 | -0.0827 | 0.0939
CC(C)Cc1ccc(CN2CC[C@@H](NS(=O)(=O)c3ccccc3)C2)cc1 | -0.353 | -5.08 (inactive) | -0.721 (inactive) | 0.224 (inactive) | -0.138 (inactive) | -0.369 | -0.188 | -0.957 | -0.274 | 1.45
COc1ccc([Si](C)(C)[C@@H]2[C@@H](CC(=O)N(CCO)Cc3ccccc3)O[C@]3(C(=O)N(C)c4ccccc43)[C@H]2C)cc1 | 0.205 | -4.28 (inactive) | -0.054 (inactive) | 11.9 (active) | 1.37 (inactive) | 0.92 | 0.218 | 0.089 | 0.152 | 1.74
CC(C)(C)N1CC=CC23O[C@@H]4C=CCOC(=O)[C@@H]4[C@H]2C(=O)N(CCCCCO)[C@@H]3C1=O (stereo not given in full) | -0.248 | 0.228 (inactive) | 0.123 (inactive) | -0.631 (inactive) | 0.687 (inactive) | -1.41 | -0.421 | -0.803 | -1.05 | -0.15
N#Cc1ccc(NN2C(C(O)c3ccc([N+](=O)[O-])cc3)C=CC3C(=O)N(c4ccccc4)C(=O)C32)cc1 (stereo not given) | 0.72 | 0.845 (inactive) | -0.245 (inactive) | -0.525 (inactive) | 0.516 (inactive) | 0.323 | 0.137 | -0.169 | 0.303 | -0.261
CCCNC(=O)[C@@H]1c2ccccc2C(=O)N(Cc2ccccc2)[C@H]1c1ccc(CO)cc1 | -0.0869 | -1.98 (inactive) | -0.112 (inactive) | -0.179 (inactive) | 0.0988 (inactive) | 0.624 | -0.0405 | -0.468 | -0.221 | -0.461
COCCOC(=O)N1C(=O)[C@@]2(c3cc(C#CCCO)ccc31)[C@H](C(=O)NC[C@H](O)c1ccccc1)[C@H]1C(=O)O[C@H](c3ccccc3)[C@H](c3ccccc3)N1[C@@H]2c1ccc(O)cc1 | 0.0418 | -0.612 (inactive) | -1.16 (inactive) | -1.29 (inactive) | -0.201 (inactive) | 0.276 | -0.0136 | 0.581 | 1.12 | 1.79
O=C(CS)NCCCCCCNC(=O)[C@H]1C[C@H]2C(=O)NCC(=O)N2[C@H]1c1ccc(O)cc1 | -0.319 | 0.0181 (inactive) | -0.333 (inactive) | 0.692 (inactive) | 0.551 (inactive) | -0.406 | -0.188 | -0.21 | -0.14 | 0.518
CN1CCC(CCCO)=CC1c1ccc(CN2CCCC2)cc1 (stereo not given) | 0.958 | -0.428 (inactive) | -0.692 (inactive) | -0.974 (inactive) | 0.239 (inactive) | 0.825 | 0.0096 | 3.12 | 2.86 | 2.08
[N-]=[N+]=NCc1ccccc1[C@@H]1OC(c2ccc(OCCCO)cc2)=N[C@]1(Cc1ccccc1)C(=O)N1CCCCC1 | 0.663 | -3.77 (inactive) | -0.641 (inactive) | 1.56 (inactive) | -0.546 (inactive) | 0.466 | 0.288 | -0.451 | -0.271 | 0.0721
C=C[C@@H](COC(C)=O)N(Cc1ccccc1[N+](=O)[O-])S(=O)(=O)c1ccc(Br)cc1 | 0.521 | -4.76 (inactive) | -1.65 (inactive) | -0.0108 (inactive) | -1.41 (inactive) | 1.16 | -0.104 | 0.55 | 1.58 | 1.97
O=C(CS)NCCCCCCNC(=O)[C@H]1C[C@H]2C(=O)N3CCC[C@H]3C(=O)N2[C@H]1c1cccc(OCCO)c1 | 0.35 | -0.521 (inactive) | -0.357 (inactive) | 0.549 (inactive) | 0.581 (inactive) | 0.359 | -0.0917 | 0.536 | 1.31 | 1.52
CO[C@H]1O[C@H](CO)[C@@H](OC(=O)Nc2ccc3c(c2)OCO3)[C@H](OC(=O)Nc2ccccc2)[C@H]1OC(=O)Nc1ccccc1 | 0.446 | -5.46 (inactive) | -0.785 (inactive) | 1.16 (inactive) | -2.23 (inactive) | 0.869 | 0.0906 | 0.487 | 1.11 | 1.43
COc1ccc(C#Cc2ccc3c(c2)[C@]2(C(=O)N3)[C@H](C(=O)NC[C@H](O)c3ccccc3)[C@H]3C(=O)O[C@H](c4ccccc4)[C@H](c4ccccc4)N3[C@@H]2c2ccc(OCCO)cc2)cc1 | 0.628 | -2.89 (inactive) | -0.563 (inactive) | 0.478 (inactive) | -0.447 (inactive) | 0.59 | -0.0173 | 0.369 | 0.869 | 1.96
CC(=O)NCCCC[C@@H]1NC(=O)[C@H]2C[C@@H](C(=O)NCCCCCC[N+](C)(C)C)[C@@H](c3cccc(OCCO)c3)N2C1=O | 0.408 | -2.49 (inactive) | -1.01 (inactive) | -0.801 (inactive) | -0.812 (inactive) | 0.927 | -0.149 | 1.07 | 0.59 | 2.26
C=CCNC(=O)[C@@H]1[C@H]2C(=O)O[C@H](c3ccccc3)[C@H](c3ccccc3)N2[C@H](c2ccc(OCCO)cc2)[C@@]12C(=O)Nc1ccccc12 | 0.358 | -4.32 (inactive) | -2.23 (inactive) | -0.905 (inactive) | -1.87 (inactive) | 0.226 | -0.102 | 0.355 | 0.209 | 1.61
CCCNC(=O)[C@@]1(c2ccc([N+](=O)[O-])cc2)CC(=O)N(CC23CC4CC(CC(C4)C2)C3)[C@@H]1c1ccc(CO)cc1 | 0.4 | -5.17 (inactive) | -0.293 (inactive) | 0.531 (inactive) | -0.312 (inactive) | -0.204 | -0.272 | 0.0865 | 0.319 | 0.34
NC(=O)NCC#Cc1ccc2c(c1)[C@]1(C(=O)N2)[C@H](C(=O)N2CCCCCCC2)[C@H]2C(=O)O[C@H](c3ccccc3)[C@H](c3ccccc3)N2[C@@H]1c1ccc(OCCO)cc1 | 0.683 | -0.416 (inactive) | -0.0789 (inactive) | 0.619 (inactive) | 0.0646 (inactive) | 2.11 | 0.563 | 0.92 | 0.304 | 0.679
CCOC(=O)C[C@H]1[C@H](OC(=O)c2ccc(-c3ccccc3)cc2)[C@@H](NC(=O)Cc2ccc(OC)cc2)c2cc(OCCCO)ccc2N1C(=O)c1ccc2ccccc2n1 | 0.163 | 0.429 (inactive) | 0.26 (inactive) | -0.0529 (inactive) | -0.489 (inactive) | 0.8 | -0.0468 | 0.33 | -0.0342 | -0.525
O=C1O[C@@H](c2ccccc2)[C@@H](c2ccccc2)N2[C@@H](c3ccc(O)cc3)[C@]3(C(=O)Nc4ccc(C#CC5=CCCCC5)cc43)[C@@H](C(=O)O)[C@H]12 | 0.942 | -2.52 (inactive) | -2.85 (inactive) | -0.0515 (inactive) | -1.12 (inactive) | 1.75 | 0.198 | 0.198 | 0.637 | 0.146
[N-]=[N+]=NCc1ccccc1C[C@]1(C(=O)NCC(O)CO)N=C(c2ccc(OCCCO)cc2)O[C@H]1c1ccccc1N=[N+]=[N-] (stereo not given in full) | 0.376 | -2.54 (inactive) | -0.000841 (inactive) | 0.241 (inactive) | -1.78 (inactive) | 0.22 | 0.403 | 0.26 | 0.67 | -1.48
COCCCNC(=O)[C@@]1(c2ccc([N+](=O)[O-])cc2)CC(=O)N(CC23CC4CC(CC(C4)C2)C3)[C@@H]1c1ccc(CO)cc1 | 0.459 | -4.39 (inactive) | -1.51 (inactive) | -0.179 (inactive) | -0.284 (inactive) | 0.0765 | -0.0018 | 1.02 | 0.894 | 2.13
C=CCC(OC(C)=O)[C@@H]1[C@@H](N(Cc2cccc3ccccc23)C(=O)c2ccc(C)cc2)c2cc(OCCCO)ccc2N1C(=O)Cc1ccc(OC)cc1 (stereo not given in full) | -0.0466 | -0.798 (inactive) | -0.738 (inactive) | -0.402 (inactive) | -0.281 (inactive) | 0.547 | -0.189 | 0.291 | 0.553 | 0.562
O=C(NCc1ccccc1)[C@]1(CCS(=O)(=O)c2ccccc2)N=C(c2ccc(OCCCO)cc2)O[C@@H]1c1ccccc1 | 0.721 | -2.63 (inactive) | -0.422 (inactive) | -1.04 (inactive) | 0.0925 (inactive) | 0.959 | 0.111 | 0.129 | 0.585 | 0.16
